The text below walks through data of PubChem BioAssay AID585 (National Center for Advancing Translational Sciences (NCATS), 2007).

Molecules are shown by their SMILES. The campaign covered roughly 71,000 compounds. About 1,300 (1.8%) were called active. Calls come from the whole dose curve. Only a selection was taken, and actives are over-represented in it overall.
Potency is the fitted concentration of half-maximal effect.

For this assay, the target named is Beta-lactamase (Escherichia coli (strain K12)) (UniProt P00811). The experiment in a line: Promiscuous and Specific Inhibitors of AmpC Beta-Lactamase (assay without detergent). For activity change, negative = inhibition: % of control where 0% means no effect. The note with it: AmpC nitrocefin hydrolysis, absorbance 480 nm, no detergent; series mostly up to 28.7 µM; activity change, negative = inhibition: at the top concentration. On the procedure: NIH Molecular Libraries Screening Centers Network [MLSCN]
Sequence of Beta-lactamase (Escherichia coli (strain K12)) (P00811 whole entry, looked up): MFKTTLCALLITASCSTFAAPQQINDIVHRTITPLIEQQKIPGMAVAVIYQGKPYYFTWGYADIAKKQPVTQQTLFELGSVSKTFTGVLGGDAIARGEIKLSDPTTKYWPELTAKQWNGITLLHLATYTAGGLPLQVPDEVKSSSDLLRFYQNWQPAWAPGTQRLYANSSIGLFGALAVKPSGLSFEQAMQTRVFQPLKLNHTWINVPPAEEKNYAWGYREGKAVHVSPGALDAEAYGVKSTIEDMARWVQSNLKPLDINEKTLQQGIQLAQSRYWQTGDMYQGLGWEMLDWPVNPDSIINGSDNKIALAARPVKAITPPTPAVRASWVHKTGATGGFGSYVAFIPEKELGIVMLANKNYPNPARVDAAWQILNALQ
NIH Chemical Genomics Center [NCGC]
PI Name: Shoichet, Brian K.
This aggregation profiling approach exploits the sensitivity of aggregate formation to detergent. Inhibition of b-lactamase is measured in the presence and absence of 0.01% Triton X-100. See Pubchem assay "Promiscuous and Specific Inhibitors of AmpC Beta-Lactamase (assay with detergent)" for related screen. Compounds that inhibit only in the absence of detergent are considered likely promiscuous aggregators.
A screen of 1,030 compounds was performed in Brian Shoichet's lab in 96-well format. AmpC activity was measured by following the absorbance at 480 nm. Nitrocefin is a chromogenic substrate: while nitrocefin is yellow (lmax 390 nm), the product of its hydrolysis is red (lmax 486 nm, 17,000 M-1). AmpC beta lactamase was provided by Brian Shoichet and Brian Feng, UCSF.
NCGC Assay Protocol Summary:
20 mM phosphate buffer, pH 7.0
Triton X-100: No Detergent screen: 0.0001%, Detergent screen: 0.01%.
Buffer in columns 3 and 4 as negative control (no enzyme).
5.3 nM AmpC in columns 1, 2, 5-48. Titration of UCSF compound 9 control (from 10 mM, then 1:2) pin-transferred to column 2. Column 1 is neutral (100% activity).
Six uL of reagents were dispensed to 1536-well Greiner black clear bottom plates. Compounds and controls (23 nL) were transferred via Kalypsys PinTool. The plates were incubated for 15 min at room temperature, and then 2 uL of 800 uM solution of nitrocefin was added to start the reaction. The plates were immediately transferred to and read every 20 seconds for 4 min on ViewLux (Perkin-Elmer) High-throughput CCD imager using 480 nm absorbance protocol. During dispense, reagent bottles were kept submerged into 4 deg C water bath.
Keywords: NIH Roadmap, MLSCN, MLI, MLSMR, qHTS, NCGC, AmpC Beta-Lactamase, Aggregation.
As to `c1ccc2c(c1)OCC(CNc1ncnc3nc[nH]c13)O2` (stereo unspecified), the “activity change, negative = inhibition” value was 8.2% (inactive).
Take `CCn1cc(C(=O)NCC2CCCO2)c(=O)c2cc(S(=O)(=O)N3CCCCC3)ccc21` (stereo unspecified): the “activity change, negative = inhibition” value was 94.7% (inactive).
Consider `Cc1nc(C)c(C(=O)Nc2cccc(C)c2C)o1`, for which the Potency is 3.98 µM [single pt active] (active).
Regarding `CNC(=O)NCCN1CCCC1=O`, the “activity change, negative = inhibition” value is -9.1% (inactive).
Still for that read-out and setting: the value for `Cc1ccc(CNC(=O)CCCNC(=O)c2ccc(Cl)cc2)n1C` was 57.8% (inactive); that for `O=C(NCc1cccs1)C1CCN(S(=O)(=O)c2ccc3c(c2)OCCO3)CC1` was -11.3% (inactive).
As for `CC(C)(Cc1c[nH]c2ccc(Cl)cc12)NCCOc1ccccc1OCC1CC1`, the Potency was 20 µM [single pt active] (active).
With `CCCC1C(c2ccccc2)C(C#N)(C#N)C2(C#N)CC1(N)NC2=O` (stereo unspecified), the “activity change, negative = inhibition” value was 32% (inactive).
For `COc1ccccc1NC(=O)C1=C(C)Nc2ncnn2C1c1ccc(C)o1` (stereo unspecified), the “activity change, negative = inhibition” value was 2.7% (inactive).
On to `CCOC(=O)Cc1csc(NC(=O)CSc2nc(C)cc(=O)[nH]2)n1`, for which the “activity change, negative = inhibition” value is -14.8% (inactive).
Take `CCOc1ccc(NC(=O)CCC(=O)n2nc(C)cc2C)cc1`: the “activity change, negative = inhibition” value was -5.6% (inactive).
Take `COc1ncnc2c1N=C1CC(C)(C)CC(N)=C1S2`: the “activity change, negative = inhibition” value is -11.2% (inactive).
Still for that read-out and setting: the value for `CCOc1ccc(N(CC(=O)OC)S(=O)(=O)c2c(C)noc2C)cc1` was 53.8% (inactive).
Regarding `O=C(c1ccco1)N1CCN(C(=O)C2CC(c3ccc(F)cc3)=NO2)CC1` (stereo unspecified), the Potency was 3.98 µM [single pt active] (active).
Take `CCn1c(=O)cc(OCC(=O)NCCCN2CCN(c3cccc(Cl)c3)CC2)c2ccccc21`: the “activity change, negative = inhibition” value was 159% (inactive).
For `COc1ccc2oc(=O)c(C(=O)O)cc2c1`, the “activity change, negative = inhibition” value is -7.1% (inactive).
Turning to `COc1ccc(Cc2nnc(NC(=O)Cc3cccs3)s2)cc1`, the Potency is 12.6 µM (active).
As for `Cc1nc2nc(SCC(=O)NCc3ccco3)nn2c(C)c1Cc1ccccc1`, the “activity change, negative = inhibition” value was 31.6% (inactive).
Take `CCCS(=O)(=O)N1CCCC(C(=O)NCc2ccco2)C1` (stereo unspecified): the “activity change, negative = inhibition” value was -0.5% (inactive).
For `Cn1c(C(=O)NCCN2CCc3ccccc3C2)cc2c(=O)[nH]c3ccccc3c21`, the “activity change, negative = inhibition” value was 91.4% (inactive).
Still for that read-out and setting: the value for `Cc1cc2cc(CN(Cc3cccs3)Cc3nnnn3CC3CCCO3)c(=O)[nH]c2cc1C` (stereo unspecified) was 117% (inactive).
On to `Cc1ccc(-c2nc(CS(=O)CC(=O)N3CCN(c4ncccn4)CC3)c(C)o2)cc1` (stereo unspecified), for which the “activity change, negative = inhibition” value was 95.4% (inactive).
`C=CCNc1nnc(SCC(=O)N2CCCCC2)c2ccccc12`: the “activity change, negative = inhibition” value was -5.9% (inactive).
Still for that read-out and setting: as for `O=c1nc2s/c(=C\c3ccco3)c(=O)n2nc1Cc1ccccc1`, the figure is -21.7% (inactive).
For `COc1ccc(Cc2nnc(NS(=O)(=O)Cc3ccccc3)s2)cc1`, the “activity change, negative = inhibition” value was -14.8% (inactive).
For the compound `CC[N+](C)(CC)CCC[n+]1c(-c2ccccc2)c2cc(N)ccc2c2ccc(N)cc21`, the “activity change, negative = inhibition” value is 18.9% [at 12.8 µM] (inactive).
With `O=C(CCCn1c(=O)[nH]c2cc(Cl)ccc2c1=O)NCCN1CCN(c2ccccc2)CC1`, the “activity change, negative = inhibition” value was 92.9% (inactive).
As to `CCOc1ccc(Cn2nnc(C(=O)NCc3ccccc3)c2N)cc1`, the Potency is 3.16 µM [single pt active] (active).
Turning to `COc1ccccc1NC(=O)C1=C(C)Nc2nnnn2C1c1cccc(Br)c1` (stereo unspecified), the “activity change, negative = inhibition” value is 12.1% (inactive).
Turning to `COc1ccc(C(=O)Nc2nncs2)c(OC)c1`, the Potency was 3.98 µM [single pt active] (active).
For the compound `O=C(C1CCN(S(=O)(=O)c2cnc[nH]2)CC1)N1CCN(Cc2ccc3c(c2)OCO3)CC1`, the “activity change, negative = inhibition” value is 19.4% (inactive).
Take `COc1cccc(-c2nnc(NC(=O)c3ccc(S(=O)(=O)N(CC(C)C)CC(C)C)cc3)o2)c1`: the Potency was 7.94 µM (active).
Consider `N#CC1=C(N)Oc2n[nH]c(CSc3ccccc3)c2C12C(=O)Nc1ccccc12` (stereo unspecified), for which the “activity change, negative = inhibition” value was -8.6% (inactive).
As to `O=C(c1ccco1)N1CCN(C(=O)C2c3ccccc3Oc3ccccc32)CC1`, the “activity change, negative = inhibition” value was 70.7% (inactive).
With `CCOC(=O)N1CCC(Nc2c(NCCN3CCN(c4cccc(Cl)c4)CC3)c(=O)c2=O)CC1`, the Potency is 3.98 µM [single pt active] (active).
As for `CS(=O)(=O)N(CC(=O)N1CCN(Cc2ccc3c(c2)OCO3)CC1)c1ccc2c(c1)OCO2`, the “activity change, negative = inhibition” value is 68.3% (inactive).
As to `O=C(CN1C(=O)COc2ccccc21)NCCN1CCc2ccccc2C1`, the “activity change, negative = inhibition” value was 8.7% (inactive).
As for `CC1(C)CC(CCC(=O)Nc2ccccc2Cl)C(=O)O1` (stereo unspecified), the “activity change, negative = inhibition” value is -5.9% (inactive).
For the compound `O=C(NCc1ccco1)c1nc(-c2ccccc2)n(-c2ccccc2)n1`, the “activity change, negative = inhibition” value was 8.2% (inactive).
For the compound `O=C(Oc1ccc(-c2nc(-c3ccccn3)no2)cc1)c1ccccc1`, the “activity change, negative = inhibition” value was 0.2% (inactive).
For the compound `N#Cc1ccccc1-n1c(N)c(C(=O)N2CCCC2)sc1=S`, the “activity change, negative = inhibition” value was 22.4% (inactive).
As to `CC(=O)Nc1ccn(Cc2c(F)cccc2Cl)n1`, the “activity change, negative = inhibition” value is -7% (inactive).
As for `N#C/C(=C1\CCCN1)c1nc(-c2ccccc2)cs1`, the “activity change, negative = inhibition” value is 1.9% (inactive).
The same measure, in the same setting: the value for `FC(F)Oc1ccccc1C1CC(c2ccc(Br)s2)Nc2ncnn21` (stereo unspecified) was 66.8% (inactive); that for `COC(=O)c1ccc(C(NC(=O)OCc2ccccc2)/C(C)=C/[C@@H](C)C(=O)NCc2cc(C)on2)cc1` (stereo partly specified) was 79.5% (inactive).
Take `CCOC(=O)N1CCC(NC(=O)CCc2cn(C)c3ccccc23)CC1`: the “activity change, negative = inhibition” value was 37.8% (inactive).
In the case of `O=C(NCc1cccnc1)c1ccc(CS(=O)(=O)c2ccc(Br)cc2)o1`, the Potency was 3.16 µM (active).
In the case of `CC(C)NC(=O)N1CC[C@@]2(CCCN(C(=O)c3cccn3C)C2)C1`, the “activity change, negative = inhibition” value is 15.4% (inactive).
Still for that read-out and setting: the value for `Cc1noc(C)c1S(=O)(=O)N(CC(=O)Nc1ccc2c(c1)OCCO2)c1ccc(C(C)C)cc1` was -4.4% (inactive); that for `COc1cc2c(cc1OC)C(c1ccncc1)CC(=O)N2` (stereo unspecified) was -5.8% (inactive).
Still for that read-out and setting: the value for `O=c1cc(-c2ccc(O)c(O)c2)oc2cccc(O)c12` was -12.2% (inactive).
